# According to the supplement of paper PMC6992640:
# ± gives the standard deviation of the averaged measurements.
# Tests used:
# Test in all cases: cell viability (% of vehicle); higher = less cytotoxic
# Conditions in all cases: 10 µM; 72 h
# HCI01 = system: HCI01 (cells of a triple-negative basal-like breast cancer xenograft)
# HCI03 = system: HCI03 (cells of an ER-positive luminal breast cancer xenograft)
# HCI09 = system: HCI09 (cells of a triple-negative luminal androgen receptor type breast cancer xenograft)
# HCI11 = system: HCI11 (cells of an ER-positive luminal breast cancer xenograft)
# HCI13 = system: HCI13 (cells of an ER-positive luminal breast cancer xenograft)
# HCI16 = system: HCI16 (cells of a triple-negative basal-like breast cancer xenograft)
# UCD52 = system: UCD52 (cells of a triple-negative basal-like breast cancer xenograft)
# WHIM2 = system: WHIM2 (cells of a triple-negative basal-like breast cancer xenograft)
# WHIM30 = system: WHIM30 (cells of a triple-negative basal-like breast cancer xenograft)
# 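Note: PDX cells carrying CMV promoter-driven luciferase, viability read as total photon flux per second by IVIS imaging following D-luciferin, vehicle control 0.1% DMSO.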
SMILES,cell viability (HCI01),cell viability (HCI03),cell viability (HCI09),cell viability (HCI11),cell viability (HCI13),cell viability (HCI16),cell viability (UCD52),cell viability (WHIM2),cell viability (WHIM30)
COC(=O)C1=C(C#N)NC(C)=C(C(=O)OC(C)C)C1c1cccc([N+](=O)[O-])c1 (stereo unspecified) [Nilvadipine],112 ± 8.1,125,77 ± 4.5,85.7,138 ± 29,101,70.2 ± 1.1,116 ± 12,83.4 ± 10
O=C([C@H](CCC/N=C(N)/N)NS(=O)(C1=C2NC[C@H](C)CC2=CC=C1)=O)N3[C@@H](C(O)=O)C[C@H](C)CC3 [Argatroban],116 ± 7.1,130,98 ± 6.5,116,95.2 ± 6,96.6,80.3 ± 7.5,98.9 ± 18,132 ± 14
O=C([O-])c1cc(=O)c2c(OCC(O)COc3cccc4oc(C(=O)[O-])cc(=O)c34)cccc2o1.[Na+].[Na+] [Cromolyn sodium],136 ± 48,135,97.1 ± 3.8,71.8,102 ± 13,116,113 ± 5,134 ± 15,121 ± 4.5
C=CC[N+]1(C2CC3C4CCC5CC(O)C(N6CCOCC6)CC5(C)C4CCC3(C)C2OC(C)=O)CCCC1.[Br-] (stereo unspecified) [Rocuronium Bromide],100 ± 8.3,133,103 ± 3.9,102,115 ± 7.2,80.4,118 ± 8,99.8 ± 22,119 ± 7.7
CCOC(=O)C1OC1C(=O)NC(CC(C)C)C(=O)NCCC(C)C (stereo unspecified),108 ± 6.8,118,97.6 ± 1.9,91.9,165 ± 7.1,70.3,97.4 ± 3.2,105 ± 38,99.6 ± 12
O=c1ccc2ccccc2o1 [Coumarin],110 ± 15,145,99.9 ± 6.8,95,102 ± 7.2,128,93.3 ± 14,113 ± 4.4,114 ± 2.5
CC(CCC(=O)O)C1CCC2C3C(O)CC4CC(O)CCC4(C)C3CCC12C (stereo unspecified) [Ursodiol],90.9 ± 70,150,100.8 ± 0.88,95.2,126 ± 9.4,124,89.82 ± 0.32,111 ± 9.3,155 ± 12
CC12CCC(O)CC1=CCC1C2CCC2(C)C(n3cnc4ccccc43)=CCC12 (stereo unspecified),119 ± 15,58.2,54.3 ± 41,76.2,103 ± 7.5,96.3,83.2 ± 4.1,118 ± 18,93.6 ± 13
CC(=O)OC12COC1CC(O)C1(C)C(=O)C(O)C3=C(C)C(OC(=O)C(O)C(NC(=O)OC(C)(C)C)c4ccccc4)CC(O)(C(OC(=O)c4ccccc4)C21)C3(C)C.O.O.O (stereo unspecified) [Docetaxel Trihydrate],106 ± 13,96.7,72.6 ± 5.4,86.1,101 ± 3.5,155,91.02 ± 0.77,72.3 ± 6.2,107 ± 5.4
NCCCCCC(=O)O [(6-)ε-Aminocaproic acid],67.8 ± 37,136,90 ± 16,79.6,104 ± 5,101,77.2 ± 5.2,101 ± 24,155 ± 23
Cc1ncc([N+](=O)[O-])n1CC(C)O (stereo unspecified) [Secnidazole],57.6 ± 32,133,82.6 ± 1.1,89.3,103 ± 11,114,79.3 ± 1.8,92.4 ± 20,149 ± 20
CCS(=O)(=O)CCn1c([N+](=O)[O-])cnc1C [Tinidazole],92 ± 28,111,79.8 ± 12,88.6,101 ± 4.4,101,83.4 ± 14,81.2 ± 1.9,163 ± 1.9
Cl.O=C1c2cccc3c2C(CCC3)CN1C1CN2CCC1CC2 (stereo unspecified) [Palonosetron HCl],86 ± 15,87.8,118 ± 38,94.8,100 ± 12,111,76.3 ± 4.4,82.6 ± 5.7,104 ± 8.2
COc1cc2c(cc1OC)C(=O)C(CC1CCN(Cc3ccccc3)CC1)C2.Cl (stereo unspecified) [Donepezil HCl],137 ± 8.8,89.9,113 ± 5,106,152.6 ± 0.61,147,66.1 ± 6.9,86.1 ± 4,107 ± 14
NC(CSCCCO)C(=O)O (stereo unspecified) [Fudosteine],91 ± 9.3,103,87.1 ± 7.6,94.5,107 ± 11,96.1,77.3 ± 4.8,112 ± 14,91.1 ± 8.5
CC(=O)Oc1cccc2c1C(=O)c1c(OC(C)=O)cc(C(=O)O)cc1C2=O [Diacerein],57 ± 39,93.9,79.1 ± 34,77.8,109 ± 11,146,98.6 ± 6.8,123 ± 39,60.3 ± 16
CC(C)NCC(O)COc1ccc(CCOCC2CC2)cc1.Cl (stereo unspecified) [Levobetaxolol HCl],125 ± 30,104,112 ± 18,105,145 ± 15,127,109 ± 18,96.8 ± 13,114 ± 14
O=C(O)COCCN1CCN(C(c2ccccc2)c2ccc(Cl)cc2)CC1 (stereo unspecified) [Cetirizine],108 ± 5.1,95.2,97.2 ± 2.1,93.5,108 ± 2.5,74.6,92.6 ± 3.8,94.8 ± 4.7,128 ± 9.9
CCN(CC)CC#CCOC(=O)C(O)(c1ccccc1)C1CCCCC1 (stereo unspecified) [Oxybutynin],141 ± 10,130,132 ± 73,118,117 ± 17,134,82.9 ± 5.8,97.1 ± 30,148 ± 6.4
O=C(O)c1ccc2c(c1)nc(Nc1cccc(Cl)c1)c1ccncc12 [CX-4945 (Silmitasertib)],115 ± 62,111,28.5 ± 13,137,192 ± 22,106,78 ± 8.1,99.48 ± 0.45,79.9 ± 14

SMILES,cell viability (HCI01),cell viability (HCI03),cell viability (HCI09),cell viability (HCI11),cell viability (HCI13),cell viability (HCI16),cell viability (UCD52),cell viability (WHIM2),cell viability (WHIM30)
CC(C)=CCCC(C)=CCCC(C)=CCSc1ccccc1C(=O)O [Salirasib],69.5 ± 50,112,95.6 ± 7.4,97.9,84.5 ± 4.3,103,95.5 ± 4.6,39.5 ± 1.3,120 ± 15
Cc1c(-c2cnccn2)ssc1=S [Oltipraz],89.2 ± 5.2,113,88.5 ± 4,66.1,89.8 ± 8.7,104,94.8 ± 9.3,91 ± 14,72.8 ± 2.9
COc1cc(C)c(C=CC(C)=CC=CC(C)=CC(=O)O)c(C)c1C [Acitretin],113 ± 9.7,72.4,90.9 ± 14,86.5,83 ± 13,76.7,130 ± 8.7,90.5 ± 16,145 ± 42
COc1cc(OC)c(C=CS(=O)(=O)Cc2ccc(OC)c(NCC(=O)[O-])c2)c(OC)c1.[Na+],126.6 ± 0.39,111,112 ± 11,99.6,40.1 ± 4.7,115,117 ± 20,73.9 ± 14,112 ± 16
Cl.c1ccc2c(CC3=NCCN3)cccc2c1 [Naphazoline HCl],121 ± 18,105,104 ± 20,101,88.7 ± 14,93.3,81.6 ± 9.3,92.3 ± 26,122 ± 21
O=C([O-])C(O)C(O)C(O)C(O)C(O)CO.O=C([O-])C(O)C(O)C(O)C(O)C(O)CO.[Ca+2] (stereo unspecified) [Calcium Gluceptate],134 ± 3.3,162,112 ± 4.9,127,110 ± 8.2,124,87.2 ± 13,109 ± 3.2,141 ± 8.1
Cc1ccc(-c2cc(C(F)(F)F)nn2-c2ccc(S(N)(=O)=O)cc2)cc1 [Celecoxib],139 ± 24,110,94.7 ± 7.4,94.4,94 ± 2.9,112,70.1 ± 3.8,93.3 ± 12,100.5 ± 1
NCC1OC(OC2C(N)CC(N)C(OC3OC(CO)C(O)C(N)C3O)C2O)C(O)C(O)C1O.O=S(=O)(O)O (stereo unspecified) [Kanamycin Sulfate],106 ± 5.6,92.9,90.5 ± 16,96.7,120 ± 31,86.8,81.5 ± 0.83,80.1 ± 15,95.8 ± 11
COc1nc(C)cnc1NS(=O)(=O)c1cccnc1-c1ccc(-c2nnco2)cc1 [Zibotentan (ZD4054)],122 ± 15,116,105 ± 9.6,117,125 ± 12,125,97.9 ± 1.1,85.7 ± 3.5,139 ± 6.9
"Cc1[nH]c(C=C2C(=O)Nc3ccccc32)c(C)c1CCC(=O)O [TSU-68 (SU6668,Orantinib)]",79.2 ± 19,116,90.8 ± 25,106,60.8 ± 6.6,111,123 ± 18,60.9 ± 4.7,112 ± 13
CCOC(=O)C(CCc1ccccc1)NC1CCc2ccccc2N(CC(=O)O)C1=O.Cl (stereo unspecified) [Benazepril HCl],107 ± 11,159,130 ± 41,93.5,196 ± 40,161,130 ± 7.6,107 ± 13,170 ± 22
CCCCCN(C)CCC(O)(P(=O)([O-])O)P(=O)(O)O.O.[Na+] [Ibandronate sodium],113 ± 30,93.2,107 ± 19,101,126 ± 20,138,115 ± 5.5,130 ± 14,128 ± 22
CCn1cc(C(=O)O)c(=O)c2ccc(C)nc21 [Nalidixic acid],86 ± 19,114,96.6 ± 10,92.1,113 ± 3,103,79 ± 6.3,87.7 ± 7.2,112 ± 12
CC1=NS(=O)(=O)c2cc(Cl)ccc2N1 [Diazoxide],92.6 ± 9.1,151,86.4 ± 17,98.1,99.6 ± 11,102,104 ± 2.7,95.9 ± 3.5,117 ± 3.8
O=P(O)(O)C(O)(Cn1ccnc1)P(=O)(O)O [Zoledronic Acid],134 ± 17,135,88.4 ± 13,172,75.2 ± 8.7,94.7,60.6 ± 1.4,68.7 ± 15,107 ± 21
CC(NC(=O)Cc1cc(F)cc(F)c1)C(=O)NC(C(=O)OC(C)(C)C)c1ccccc1 (stereo unspecified),111 ± 14,115,64.1 ± 6.3,104,116 ± 9.7,130,60.1 ± 2.1,74.18 ± 0.26,123 ± 25
CCCc1cc(C(N)=S)ccn1 [Protionamide],90.1 ± 32,117,97.5 ± 3,89.2,117 ± 10,112,100.1 ± 0.95,84 ± 27,112 ± 7.7
Cl.c1ccc(CN(CC2=NCCN2)c2ccccc2)cc1 [Antazoline HCl],133.9 ± 0.91,123,103 ± 1.1,119,109 ± 9.2,144,66.7 ± 18,92.52 ± 0.86,102 ± 8.3
CC(C)C1C(=O)NC(CCCN=C(N)N)C(=O)NCC(=O)NC(CC(=O)O)C(=O)NC(Cc2ccccc2)C(=O)N1C (stereo unspecified) [Cilengitide],114 ± 9.1,76.7,125 ± 49,97.4,124 ± 12,91,84.4 ± 5.5,94.1 ± 6.8,143 ± 14
